# Compound activity as filed in PubChem.
# MITF primary: human MITF inhibition, primary screen; AID 1259374; AlphaScreen MITF homodimerization, bead proximity signal; 0.91% of 650,000 active; inhibition, % at 2.6 µM; O75030; in the data active = inhibition above about 50%;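 also: 0% = vehicle wells with protein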
# GPR151 activ: activates the human receptor GPR151; Q8TDV0; PathHunter beta-arrestin GPR151 cells, luminescence; activation, % at 11.2 µM; 1% of 650,000 active; AID 1508602; in the data active = activation above about 4.9%;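 also: 0% = median of compound wells and 100% = cells with positive control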
# Target sequence (Q8TDV0 whole entry, looked up): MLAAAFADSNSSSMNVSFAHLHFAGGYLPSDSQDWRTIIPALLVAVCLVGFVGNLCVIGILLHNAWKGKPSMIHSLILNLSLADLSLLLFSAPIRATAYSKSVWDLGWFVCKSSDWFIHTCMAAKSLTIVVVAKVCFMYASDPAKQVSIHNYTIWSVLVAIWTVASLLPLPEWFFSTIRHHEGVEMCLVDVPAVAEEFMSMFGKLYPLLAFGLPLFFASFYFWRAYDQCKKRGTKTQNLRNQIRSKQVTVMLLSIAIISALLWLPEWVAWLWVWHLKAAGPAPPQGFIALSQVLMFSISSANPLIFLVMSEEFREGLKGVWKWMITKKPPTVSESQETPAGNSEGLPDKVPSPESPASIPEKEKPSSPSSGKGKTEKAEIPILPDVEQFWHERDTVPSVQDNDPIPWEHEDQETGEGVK
# TEAD-YAP block: TEAD-YAP interaction inhibition; HEK-TIYL cells, TEAD-Gal4/YAP UAS-luciferase luminescence; inhibition, % at 9.12 µM; 1.4% of 640,000 active; AID 1259422; in the data active = inhibition above about 32%;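 also: 0% = median of test compound wells and 100% = reference inhibitor wells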
# FBW7 activator: human FBW7 E3 ligase activation, primary screen | Q969H0 | AlphaScreen FBW7–phospho-cyclin E peptide binding, activator screen | normalized activity (activation), % at 26.1 µM | 0.13% of 650,000 active; in the data active = normalized activity above about 1.9%;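 also: purified mutant Fbw7 with reduced substrate affinity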
# MITF confirm: human MITF inhibition, confirmation; shares compounds with MITF primary; AlphaScreen MITF homodimerization, biotin/His-MITF beads; inhibition, % at 2.6 µM; 16% of 4,700 active; AID 1259372;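 active = inhibition above a cutoff derived from the DMSO control wells, cut at about 28% in these data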;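 also: 0% = MITF dimer wells with DMSO only; inhibitors lower the bead chemiluminescence by keeping MITF from dimerizing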
# AS interf DR: counter-screen: compounds optically interfering with AlphaScreen. shares compounds with MITF primary. AlphaScreen optical interference counterscreen, cell-free. IC50, µM. 6% of 480 active. AID 1259373; call rule not given here
# AlphaScreen intf2: optically interferes with AlphaScreen signal. 7.6% of 4,700 active. AID 1259376. shares compounds with MITF primary. LysRS AlphaScreen counterscreen, signal interference, triplicate. inhibition, % at 2.6 µM;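 active = inhibition above a cutoff derived from the DMSO control wells, cut at about 30% in these data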
# The depositor's hits bear a star; · = no result shown. In the library only some 3.5% were active in any assay of this set; here they are far more common.
SMILES,MITF primary,GPR151 activ,TEAD-YAP block,FBW7 activator,MITF confirm,AlphaScreen intf2,others
CCCCc1ccc(OCC(=O)NN)cc1,-10,2,-3,0,·,·,
Cc1ccc(/C=N/NC(=O)c2nnn(-c3nonc3N)c2CN2CCOCC2)o1,-3,-1,8,0,·,·,
COC(=O)COc1ccc(S(=O)(=O)Nc2cc(Cl)ccc2OC)cc1C,15,-3,-1,0,·,·,
N#CC1=C(N)OC2=C(C(=O)CC(c3ccccc3)C2)C1c1ccc([N+](=O)[O-])s1 (stereo not given),9,1,8,0,·,·,
CCN(CCN(C)C)Cc1cccc(Cl)c1Cl,75*,-1,4,0,-4,0,
Cn1cc(CC(=O)N2CCN(c3ccc(-c4ccccn4)nn3)CC2)c2ccccc21,122*,-3,42*,-1,108*,101*,
Clc1cc(Br)ccc1OCCCCn1ccnc1,74*,0,-8,0,2,6,
Cc1ccc(Cl)c(OCCCN2CCOCC2)c1,55*,0,-13,0,13,14,
COc1ccc(NS(=O)(=O)c2ccc(C)cc2)cc1N1CCCCC1=O,-2,1,7,0,·,·,
COc1ccc(-n2c(SCC(=O)/C(C#N)=C(\C)N)nc3ccccc32)cc1,70*,2,-7,0,4,7,
Cc1ccc(N2C(=O)CC(NNC(=O)c3ccccc3[N+](=O)[O-])C2=O)c(C)c1 (stereo not given),10,0,4,0,·,·,
O=C(Nc1ccc(Cl)c(-c2nc3ccccc3o2)c1)c1ccccc1F,6,-1,15,0,·,·,
O=C(NCCCn1ccnc1)c1ccc(OC2CCN(CCc3ccccc3)CC2)cc1,69*,4,1,0,-1,-5,
C=CCc1cc(C)ccc1OCCCNCCOC,58*,-1,-1,0,-11,-7,
O=[N+]([O-])c1ccc(CN2CCC(N3CCN(CCO)CC3)CC2)cc1,53*,-1,5,0,11,10,
COCCN(C(=O)C1CC1)c1nnc(-c2cccnc2)s1,9,3,-3,0,·,·,
COc1ccc(CCNC(=O)c2csc(-c3cccs3)n2)cc1,18,0,-3,1,·,·,
COc1cc(C(=O)Nc2ccc(S(=O)(=O)Nc3nccs3)cc2)cc(OC)c1OC,-2,0,0,0,·,·,
NCCNCCNCCN,91*,0,3,0,70*,100*,
COc1ccc(-c2noc(N3CCC(C(=O)O)CC3)n2)cc1,-2,1,-2,0,·,·,
CN(C)c1cccc(N=Cc2c(O)n(-c3ccc(F)cc3)c(=O)[nH]c2=O)c1,-7,0,-2,0,·,·,
O=C1N[C@H](CO)C(=O)N2CCN(Cc3ccccc3)C[C@H]12,-1,1,7,0,·,·,
Cc1cccc(Cl)c1OCCOCCNCCN,61*,1,9,0,12,13,
COc1cccc(OC)c1C(=O)N1CCN(Cc2ccccc2[N+](=O)[O-])CC1,56*,0,-8,0,-1,-6,
CC(=O)c1ccc(N2CC(O)=C(c3nc4ccccc4[nH]3)C2=N)cc1,14,0,-28,0,·,·,
SMILES,MITF primary,GPR151 activ,TEAD-YAP block,FBW7 activator,MITF confirm,AlphaScreen intf2,others
CSc1ccc(/C=C2/C(=O)ON=C2c2ccccc2)cc1,38,1,-7,0,·,·,
CC#CC(=O)N1CCC(C(Cc2cccc(OC)c2)N(C)C(=O)c2ccn(C)n2)CC1 (stereo not given),22,-2,0,0,·,·,
COc1ccc(-c2csc3ncnc(NCCN4CCOCC4)c23)cc1,82*,-2,13,0,16,18,
O=C(CCn1nnc2ccccc21)N/N=C\c1cc([N+](=O)[O-])ccc1O,42,1,10,0,·,·,
C=CCc1cc(C)ccc1OCCOCCNCCN(C)C,51*,0,-4,0,7,20,
O=C(COc1ccccc1C(=O)OC1CCCC1=O)Nc1cccc(C(F)(F)F)c1 (stereo not given),62*,2,6,0,72*,3,AS interf DR=>6.8
CC1CN(c2nc(-c3cccnc3)nc3ccccc23)CC(C)O1 (stereo not given),1,0,20,0,·,·,
O=C1N[C@@H](COCc2ccccc2)C(=O)N2CCN(C(=O)Oc3ccc(Cl)cc3)C[C@H]12,-7,2,2,0,·,·,
CCOc1ccc(CN2CCN(Cc3ccc(OC)c(OCc4ccccc4)c3)CC2)cc1,69*,1,16,0,-10,5,
N#CCCNc1cc(-c2cccc(C(F)(F)F)c2)nc(-c2cccnc2)n1,104*,0,4,0,1,11,
CC(C)SC(=N)N,-2,1,·,0,·,·,
Cc1nnc(SCc2nc3ccccc3[nH]2)n1C,74*,0,5,0,13,16,
Clc1ccc2nc(N3N=C(c4ccc(Br)cc4)CC3c3ccco3)nc(-c3ccccc3)c2c1 (stereo not given),12,0,3,0,·,·,
O=C(CN1CCCCC1)Nc1c2c(nc3ccccc13)CCC2,53*,-1,2,0,17,16,
CCn1c(SCC(=O)NCc2ccc(C)cc2)nc2ccsc2c1=O,3,1,13,0,·,·,
COc1ccc(/C=C/C(=O)Nc2ccc(OC(C)C)cc2)cc1,-1,2,-23,0,·,·,
NC(C(=O)N1CCC(Nc2ccc3[nH]ncc3c2)CC1)c1ccc(Cl)cc1 (stereo not given),74*,-1,-4,0,13,24,
Nc1c(C(=O)c2ccc(Br)cc2)sc2nc3c(c(-c4cccs4)c12)CCCC3,-3,0,2,0,·,·,
COc1ccc(-c2n[nH]c(=S)n2Cc2ccco2)cc1OC,-13,1,-7,0,·,·,
CCN1CCN(CCOc2cc(C)ccc2Cl)CC1,72*,1,1,-1,8,17,
Ic1ccc(OCCN2CCNCC2)cc1,63*,-1,6,0,-18,-2,
O=C(Nc1ccc2c(c1)OCO2)c1cnc(NCCN2CCOCC2)s1,52*,-2,-9,0,2,10,
O=C(NCc1ccc(Cl)cc1)c1nccc2ccccc12,-2,-1,-14,0,·,·,
c1ccc(CN2CCN(Cc3ccc4c(c3)OCO4)CC2)nc1,63*,1,0,0,-7,-1,
O=C(Nc1ccc2c(c1)Cc1ccccc1-2)c1cc(Cl)ccc1Cl,-8,0,8,0,·,·,
CC#CC(=O)N1CCC(Cc2ccc(OC)cc2)(C(=O)OCC)CC1,95*,2,-31,0,2,-6,
